Bioassay records: PubChem, Broad Institute
A selection follows.
aSyn 5UTR act = Activators via SNCA 5'UTR binding, MLPCN | activity score, % (tested at 7.5 µM), hits read low | 300,000 compounds, 7.1% hits | alpha-synuclein 5'UTR reporter, activators screen; in the data active = activity score below about -60%
Each line names hits and unclear results; the compound was inactive in the other large screens.

CC(C)c1c(O)cc(-c2ccncc2)n(-c2ccc(Cl)cc2)c1=O	none
O=C(Cc1ccccc1[N+](=O)[O-])NCc1ccc(Cl)cc1	aSyn 5UTR act -93.9
COc1ccc(C(=O)Nc2nccs2)cc1OC	aSyn 5UTR act -71
Cc1cc2nc(C3CCN(Cc4nnnn4Cc4cccs4)CC3)[nH]c2cc1C	none
O=C(Nc1nc(-c2ccncc2)cs1)c1ccco1	aSyn 5UTR act -86
Nc1nc(CSCc2ccccc2)nc(N2CCOCC2)n1	aSyn 5UTR act -67.2
O=C(Nc1nc2ccc(Cl)cc2s1)C1CCCO1 (stereo not drawn)	aSyn 5UTR act -127
CCN(CC)S(=O)(=O)c1cccc(C(=O)Oc2cccc(NC(=O)c3cccs3)c2)c1	aSyn 5UTR act -66
COc1ccc(/C(N)=N/OC(=O)CC2CCCCC2)cc1	aSyn 5UTR act -111
O=C(N/N=C/c1cccs1)c1cc(-c2cccc3ccccc23)n[nH]1	aSyn 5UTR act -104
Cn1c(NC(=O)/C=C/c2ccccc2)cc(=O)n(C)c1=O	aSyn 5UTR act -253.1
O=C(CSc1ccccc1)NC1CCCCCC1	aSyn 5UTR act -82
C(=C\c1ccco1)/C1=NN(c2ccccc2)C(c2ccco2)C1 (stereo not drawn)	aSyn 5UTR act -210
COC(=O)C1CCN(C(=O)c2ccc3nc(-c4cccc(OC)c4)oc3c2)CC1	aSyn 5UTR act -135.7
N/C(=N\OC(=O)c1cccc(Br)c1)c1ccccn1	none
COc1ccccc1N1CCN(c2ccnc3cc(Cl)ccc23)CC1	none
Cc1ccc(-c2[nH]n3c(=O)c4c(nc3c2C)CCCC4)cc1	aSyn 5UTR act -74.9
O=c1c2c(nc3c(-c4cccc(Br)c4)c[nH]n13)CCCC2	none
Cn1c(NC(=O)/C=C/c2ccc(Cl)c(Cl)c2)cc(=O)n(C)c1=O	aSyn 5UTR act -181.1
CCN(CC)S(=O)(=O)c1ccc(N/N=C(\C)c2ccc(OC)cc2O)nc1	none
O=C(Cc1ccccc1[N+](=O)[O-])NCc1ccc2c(c1)OCO2	aSyn 5UTR act -123
Cc1c(-c2nc(N)nc(Nc3ccccc3)n2)oc2ccccc12	aSyn 5UTR act -134
O=C(COc1ccccc1[N+](=O)[O-])Nc1ccc2c(c1)OCO2	aSyn 5UTR act -133
CN(C)CCCN(C(=O)c1ccc2c(c1)CCCC2)c1nc2ccc(F)cc2s1	aSyn 5UTR act -157
COc1ccc(NC(=O)n2ncc3cc(Cl)ccc32)cc1OC	aSyn 5UTR act -142
Nc1cc(Nc2ccc(Br)cc2)nc(N)n1	aSyn 5UTR act -149
CCC(=O)NC(c1ccccc1OC)c1ccc2cccnc2c1O (stereo not drawn)	none
Cc1cccc(-c2nsc(SCC(=O)N3CCCC3)n2)c1	aSyn 5UTR act -140
COc1cccc(C2=CC(c3cccc(OC)c3OC)n3nnnc3N2)c1 (stereo not drawn)	aSyn 5UTR act -295
N/C(=N\OC(=O)CSc1ccccc1)c1ccc([N+](=O)[O-])cc1	aSyn 5UTR act -121
CN1C(=O)NC(c2ccc(O)cc2)C(C(=O)c2cccs2)C1(O)C(F)(F)F (stereo not drawn)	aSyn 5UTR act -100.2
COCCNC(=O)/C(C#N)=C/c1ccc(OCc2ccc(F)cc2)cc1	aSyn 5UTR act -73
O=c1cc(/C=C/c2ccccc2)oc2ccccc12	aSyn 5UTR act -205.2
Cc1cc(NC(C)c2ccccc2)n2ncc(-c3ccccc3)c2n1 (stereo not drawn)	aSyn 5UTR act -83.0
COc1cccc(C(=O)Nc2ccc(C)cc2)c1	aSyn 5UTR act -127
Cc1cc(N/N=C/c2ccc(O)cc2O)nc(-n2nc(C)cc2C)n1	none
Cc1ccn2cc(-c3cccc(NC(=O)c4ccccc4)c3)nc2c1	aSyn 5UTR act -82
O=C(c1cc2c(=O)n3ccccc3nc2s1)N1CCOCC1	aSyn 5UTR act -98.3
COc1cccc(NC(=O)c2cc3cccc(OC)c3o/c2=N\O)c1	aSyn 5UTR act -80.8
Nc1ccc2nc(N3CCOCC3)sc2c1	aSyn 5UTR act -68.8
O=C(Nc1ccc2oc(-c3cccnc3)nc2c1)c1ccco1	aSyn 5UTR act -135
Nc1nc(Nc2ccccc2F)sc1C(=O)c1ccccc1	aSyn 5UTR act -188
N#Cc1cc2cc3c(cc2nc1SCC(=O)N1CCCC1)OCCO3	aSyn 5UTR act -85
COc1ccccc1NC(=O)COc1ccccc1	aSyn 5UTR act -91
Cn1cccc1/C=N/NC(=O)c1cc2ccccc2cc1O	aSyn 5UTR act -82
C1CCN=C(Nc2nc3c(s2)CCCC3)CC1	aSyn 5UTR act -138.9
O=C1N=C(N2CCCCC2)SC1=C1CCCC1	aSyn 5UTR act -81
Cn1nnnc1Sc1ncnc2scc(-c3ccc(F)cc3)c12	aSyn 5UTR act -89
COc1ccc(C(=O)Nc2ccc(Oc3nc(C)nc4sc(-c5ccccc5)cc34)cc2)cc1OC	aSyn 5UTR act -120.4
CSC1=NC(C)(C)C=C(/C=C/c2ccc(Cl)cc2)N1	aSyn 5UTR act -96
Cc1ccc(NC(=O)CSCc2ccco2)cc1	aSyn 5UTR act -130
CC(=O)c1cccc(OCc2cc(C(=O)N3C[C@H]4CC[C@H]3C4)no2)c1	aSyn 5UTR act -134.0
COc1ccc2c(CC(=O)Nc3nccs3)coc2c1	aSyn 5UTR act -101
O=C(c1ccco1)N1CCN(c2ccc(Cl)c(Cl)c2)CC1	aSyn 5UTR act -121.4
Clc1ccc(SCc2cc(-c3ccccc3)on2)cc1	aSyn 5UTR act -75.5
Cc1cc(N2CCN(c3ccc(F)cc3)CC2)nc2cc(O)ccc12	aSyn 5UTR act -66
Cc1ccc(O)c(NC(=O)c2noc(C(C)C)c2[N+](=O)[O-])c1	aSyn 5UTR act -86
CC(C)CNC(=S)NC1CC2CCCC(C1)N2C1CCCCC1 (stereo not drawn)	aSyn 5UTR act -107
O=[N+]([O-])C(/C=C(\Cl)[N+](=O)[O-])=C(N1CCCCC1)N1CCCCC1	aSyn 5UTR act -69
COc1ccc(/C=C/C(=O)Nc2cc(=O)n(C)c(=O)n2C)cc1	aSyn 5UTR act -104.0
COc1ccccc1CCNC(=O)c1nc(-c2cccs2)no1	aSyn 5UTR act -93
CNC(=O)C(=O)Nc1nc(C23CC4CC(CC(C4)C2)C3)cs1	aSyn 5UTR act -128.8
CC1=NC(=O)C(N=Nc2ccccc2)N1c1ccccc1 (stereo not drawn)	aSyn 5UTR act -109.4
COC(=O)c1ccc2nc(Nc3nc4ccc(F)cc4s3)sc2c1	none
CCOC(=O)c1csc(-c2ccc3c(c2)CCO3)n1	aSyn 5UTR act -110
CC(=O)c1ccc(-c2nnc(CCC(=O)N3CCCC(C(=O)CC(C)C)C3)o2)s1 (stereo not drawn)	aSyn 5UTR act -157.2
COc1cccc(C(=O)Nc2ccc(C(=O)c3ccccc3)cc2)c1	aSyn 5UTR act -94
O=[N+]([O-])c1ccccc1NCCNc1ncc(C(F)(F)F)cc1Cl	aSyn 5UTR act -77
Cc1ccc(NC(=S)c2nc3ccccc3[nH]2)c(C)c1	aSyn 5UTR act -116
CCCC(=O)Nc1ccc(NC(=O)c2cc3ccccc3o2)c(OC)c1	aSyn 5UTR act -222.5
CCOC(=O)c1c(C)c(C(=O)O)n(C)c1C	none
Cc1cc(C(=O)N/N=C2\CCCc3ccccc32)c(C)o1	aSyn 5UTR act -126.1
CC1CCCC(C)N1C(=O)c1cc(-c2ccc3c(c2)OCO3)on1 (stereo not drawn)	aSyn 5UTR act -131
Fc1ccccc1/C=N/Nc1nc2ccccc2o1	aSyn 5UTR act -200.1
COCC(C)N=C1NN=C(c2cc(C)n(Cc3ccccc3Cl)c2C)CS1 (stereo not drawn)	aSyn 5UTR act -141
Clc1ccc(-c2cc(CN3CCCCC3)no2)cc1Cl	aSyn 5UTR act -114.4
CCOC(=O)c1sc(NC(=O)c2ccc(CC)s2)nc1C	aSyn 5UTR act -133
O=C(NC1CCCCC1)c1ccc(-c2cccc([N+](=O)[O-])c2)o1	aSyn 5UTR act -127
CCc1ccc(OCC(=O)N2CCc3ccccc32)cc1	aSyn 5UTR act -190
COc1ccccc1-c1nc(-c2ccc(C)nc2OC)no1	aSyn 5UTR act -114
